D3 ag: qHTS of D3 Dopamine Receptor Agonist: qHTS; D(3) dopamine receptor (Homo sapiens), P35462; D3R DiscoveRx beta-arrestin cells, luminescence, 90 min; max activation, %; actives 0.58% (n = 410,000); AID 652048, 2013; in the data active = max activation above about 30%
Target sequence (P35462 whole entry, looked up): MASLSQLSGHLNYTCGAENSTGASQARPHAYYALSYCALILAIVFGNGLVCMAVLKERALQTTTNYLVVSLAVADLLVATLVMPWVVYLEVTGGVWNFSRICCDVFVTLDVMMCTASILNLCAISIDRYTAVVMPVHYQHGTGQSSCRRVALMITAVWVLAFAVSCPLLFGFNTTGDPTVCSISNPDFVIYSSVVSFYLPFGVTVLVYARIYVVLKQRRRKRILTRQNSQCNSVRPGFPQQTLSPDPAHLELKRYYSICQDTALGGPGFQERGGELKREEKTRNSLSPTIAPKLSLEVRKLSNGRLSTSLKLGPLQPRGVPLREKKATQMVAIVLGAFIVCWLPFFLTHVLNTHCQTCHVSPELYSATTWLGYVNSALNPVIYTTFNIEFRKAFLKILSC
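Cells at 1500/well, incubated overnight, then treated with pinned compounds (dopamine as control) for 90 min at 37 degrees C. DiscoveRx reagent added for 30 - 60 minutes at room temperature; luminescence read.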
Nrf2 ARE act: qHTS of Nrf2 Activators | Potency, µM (titrated, usually from 46.1 µM), hits mostly activators | actives 0.31% (n = 410,000) | AREc32 ARE-luciferase reporter (MCF7-derived line), luminescence, 24 h; note: nearly all actives have a fitted effect of over 65% in size
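Quantitative high-throughput format: AREc32 reporter cells, 1000 per well, received compound by pin transfer and were incubated 24 hr at 37 deg C, 5% CO2, before Steady-Glo luminescence detection.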
D3 antag: qHTS of D3 Dopamine Receptor Antagonist: qHTS; actives 2.5% (n = 360,000); D(3) dopamine receptor (Homo sapiens), P35462; max response, negative = inhibition, %; D3R cells, DiscoveRx beta-arrestin luminescence, antagonist mode; hits give low values; in the data active = max response below about -50%; inconclusive = no clear call, values can overlap the other calls
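Cells plated overnight at 1500 cells/well, then exposed to library compounds with dopamine controls for 90 minutes at 37 degrees C. DiscoveRx reagent added for 30–60 minutes at room temperature; luminescence read, quantitative HTS format.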
Glioma ERSR ind: qHTS for Inducers of the Endoplasmic Reticulum Stress Response (ERSR) in Human Glioma: qHTS; U87-MG GRP78 promoter luciferase reporter, 16 h; Potency, µM, hits mostly activators; actives 0.02% (n = 420,000); note: series mostly up to about 76 µM; nearly all actives have a fitted effect of over 35% in size
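Stably transfected U87-MG glioma cells carrying a GRP78-based luciferase sensor; 16 h compound incubation. Luminescence end-point read 10 min after Bright-Glo addition at room temperature.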
Of the large screens only hits and unclear results are named; the others gave an inactive call. Rows were chosen to be rich in hits. Some 3% of all compounds tested hit in one or more screens of this group. Unless noted, calls come from the whole dose curve; as a rule, active = well fitted curve in the direction sought with a large enough effect; inconclusive = small, poorly fitted or top-dose-only effect, or another doubt; inactive = no such curve, though single readings can be large; an effect the other way counts as inactive or inconclusive.

O=C(CN1CCN(C2CCCCC2)CC1)Nc1ccc(Br)cc1	D3 antag -53
O=c1c2ccc([N+](=O)[O-])cc2ncn1CCOc1ccc(Cl)cc1	none
CC/C=C(/C(=O)N[C@@H]1C(=O)N2C(C(=O)OCOC(=O)C(C)(C)C)=C(COC(N)=O)CS[C@H]12)c1csc(N)n1	none (no result: D3 ag, Nrf2 ARE act, D3 antag)
COc1ccc(OC)c(/C=C/c2cc3ccccc3c[n+]2C)c1	none (no result: D3 ag, Nrf2 ARE act, D3 antag)
CCc1oc2ccccc2c1C(=O)CCN1CCCCC1	Nrf2 ARE act inconclusive, D3 antag -94
CCCCNCCOCCSc1ccc(Cl)cc1	D3 antag -81
Cc1ccc(-c2nc(N/N=C/c3ccccc3[N+](=O)[O-])c3ccccc3n2)cc1	D3 ag 45
COc1ccc(CN2CCCC(C(=O)N3CCc4ccccc4C3)C2)cc1OC (configuration not stated)	D3 antag -60.8
COc1ccccc1N1CCN(CCCCOc2ccc(C)cc2C)CC1	D3 antag -86
CC(=O)c1ccc(OC2(C)CCN(Cc3cc4ccccc4[nH]3)C2)cc1 (configuration not stated)	D3 antag -55
Cc1ccc(NC(=O)CCNS(=O)(=O)c2cc(Br)cnc2N)cc1Cl	none
O=C(C=Cc1ccccc1)CC(c1ccccc1)N1CCOCC1 (configuration not stated)	Nrf2 ARE act inconclusive, D3 antag -72
CSc1ccc(CN2CCN(Cc3ccccc3)C(CCO)C2)cc1 (configuration not stated)	D3 antag inconclusive
COc1cccc(NC(=O)c2cc3c(-c4ccc(Cl)cc4)nn(C)c3s2)c1	Nrf2 ARE act inconclusive (no result: D3 antag)
COc1cccc(NC(=O)c2ccc(-c3nc(COc4ccccc4)c(C)o3)cc2)c1	D3 ag 62 (no result: D3 antag)
Cc1cc(C)c(S(=O)(=O)/N=C2\C=C(Nc3ccc(C(=O)O)cc3)C(=O)c3ccccc32)c(C)c1	D3 antag -77
CCOc1ccc(NC(=O)CN2C(C(=O)OC)=C(c3ccccc3)c3cc(Cl)ccc3S2(=O)=O)cc1	none (no result: D3 antag)
Cc1cccc(N2C(=O)N(c3ccccc3C)C3CS(=O)(=O)CC32)c1 (configuration not stated)	D3 antag -53
CC(C)C[C@H]1CNC(=S)N1CC1CCN(CCC23CC4CC(CC(C4)C2)C3)CC1	D3 antag -72.3
CCOC(=O)C1CCN(C2=NC(=O)/C(=C/c3ccc(Cl)cc3)S2)CC1	Nrf2 ARE act inconclusive
Cc1nc2ncnn2c(C)c1CCC(=O)NCCCN1CCN(c2cccc(Cl)c2)CC1	D3 antag -52
CCOC(=O)CS(=O)(=O)c1ccccc1	none
C=C(C)C1CC=C(CN2CCN(Cc3ccccc3)CC2)CC1 (configuration not stated)	D3 antag -57
COc1ccc(/C=C/C(=O)c2ccc(OC)cc2OC)c(OC)c1	D3 ag 35, Nrf2 ARE act inconclusive
COc1ccccc1C1CC(=O)Nc2cc3c(cc21)OCCO3 (configuration not stated)	none
O=C(O)Cn1cc(CN2CCOCC2)c2ccccc21	none
CC(C)c1ccccc1OCCCCCN1CCOCC1	D3 antag -54
CC(C)C[C@H](NC(=O)[C@H](CC(C)C)NC(=O)[C@H](Cc1ccccc1)NC(=O)[C@@H](N)CO)C(=O)N[C@@H](CCCNC(=N)N)C(=O)N[C@@H](CC(N)=O)C(=O)N1CCC[C@H]1C(=O)N[C@@H](CC(N)=O)C(=O)N[C@@H](CC(=O)O)C(=O)N[C@@H](CCCCN)C(=O)N[C@@H](Cc1ccc(O)cc1)C(=O)N[C@@H](CCC(=O)O)C(=O)N1CCC[C@H]1C(=O)N[C@@H](Cc1ccccc1)C(=O)O	none (no result: D3 ag, Nrf2 ARE act, D3 antag)
COCc1nnc(NC(=O)c2cc(Cl)ccc2OC)s1	Nrf2 ARE act 13µM
O=C(NCCN1CCOCC1)c1cc2sccc2n1Cc1ccc(F)cc1	D3 antag -97
Cc1ccc2nc(-c3ccc(C#N)cc3)c(Cc3cccc(Cl)c3)n2c1	D3 antag -52.6
N#C/C(=C(/O)CCl)c1nc2ccccc2[nH]1	Nrf2 ARE act inconclusive, Glioma ERSR ind 25µM
CCOC(=O)CSC1=NC(=O)/C(=C\c2ccc(Cl)cc2)S1	D3 antag -78
COc1cc(NS(=O)(=O)c2cccc3nsnc23)c(C(=O)O)cc1OC	D3 antag -83
OC1CCN(Cc2ccc3c(c2)CN(Cc2ccc(Oc4ncccn4)cc2)CCO3)CC1	none (no result: D3 ag, Nrf2 ARE act, D3 antag)
Cn1c(N)c(C(=O)COC(=O)c2cc(C3CC3)nc3ccccc23)c(=O)n(Cc2ccccc2)c1=O	D3 ag 36
CC(Oc1ccc(Br)cc1)C(=O)N(Cc1ccccc1)c1c(N)n(Cc2ccccc2)c(=O)[nH]c1=O (configuration not stated)	D3 antag -61
CCOC(=O)CC(NC(=O)Cn1nnc(-c2ccc(C(F)(F)F)cc2)n1)c1ccc(C)cc1 (configuration not stated)	none (no result: D3 antag)
O=S1(=O)CCO[C@H]2CCCC[C@@H]2N1Cc1ccc(Cl)cc1	none (no result: D3 ag, Nrf2 ARE act, D3 antag)
CC(NCC1COc2ccccc2O1)C(=O)NCc1ccccc1 (configuration not stated)	none
Cc1cc(OCC(=O)Nc2ccc(N3CCN(C(=O)c4ccco4)CC3)cc2)cc(C)c1Cl	D3 ag 54.8
O=C(Cn1c(=O)nc(-c2ccccc2)c2ccccc21)NCCc1ccccc1	none (no result: D3 antag)
CCCCNC(=O)c1cc2c(=O)n3cccc(C)c3nc2s1	none
CCN1CCN(c2ncc(C(=O)Nc3c(F)cc(F)cc3Br)c3ccccc23)CC1	D3 antag -62
O=[N+]([O-])c1ccccc1N/N=C\c1ccccc1F	Nrf2 ARE act inconclusive, Glioma ERSR ind inconclusive
Cc1cccc(C)c1Nc1nnc(SC/C(O)=C(\C#N)c2nc3ccccc3[nH]2)s1	none
Cc1nc2ccccc2nc1CN1CCOc2ccc(CN3CCc4sccc4C3)cc2C1	none (no result: D3 ag, Nrf2 ARE act, D3 antag)
C#CC1(OC(C)=O)CCC2C3CCC4=CC(OC(C)=O)CCC4C3CCC21C (configuration not stated)	none (no result: D3 ag, Nrf2 ARE act, D3 antag)
CC(C)C(NC(=O)c1ccccn1)c1nnc2n1CCN(Cc1ccc3ccccc3c1)CC2 (configuration not stated)	none (no result: D3 ag, Nrf2 ARE act, D3 antag)
CC1(C)CC(=O)C2=C(C1)N=C1SCCC(=O)N1C2c1ccccc1 (configuration not stated)	D3 antag -53
O=C(Oc1ccccc1C(=O)Nc1ccccc1)c1ccc(Br)c([N+](=O)[O-])c1	Nrf2 ARE act inconclusive, Glioma ERSR ind 32µM
N#CCSc1nccc(-c2cc(Cl)sc2Cl)n1	Nrf2 ARE act 7.9µM
COCOc1cccc(CN2CCC(C)(Oc3ccc(C(C)=O)cc3)C2)c1 (configuration not stated)	none
COC(=O)c1ccc(Cn2nnc3sc4c(c3c2=O)CCC(C)C4)cc1 (configuration not stated)	none (no result: D3 antag)

Compound activity as filed in PubChem BioAssay.
